PubChem BioAssay (NCI)
This is part of a sample that, as a whole, favours compounds with a hit. Of some 79,000 tested, about 15% had one in any assay. The source made the active and inactive calls. Cut-off read from the data, not from the text of the source: active = growth inhibition above about 70%; inactive = the rest.

Columns and labels:
[1] = NCI Yeast Anticancer Drug Screen. Data for the wt1 strain (AID 149);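 note: 0% = growth of vehicle-treated wt1 cultures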; details: S. cerevisiae wt1 strain (SPY 50644) growth inhibition, active compounds read high
Summary of the method: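 Compounds are added to wt1 yeast cultures. Growth is then measured. Inhibition is expressed relative to vehicle-treated controls.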

[2] = NCI Yeast Anticancer Drug Screen. Data for the rad50EPP+ strain (AID 151);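 note: 0% = growth of vehicle-treated control cultures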; details: S. cerevisiae rad50 mutant strain, active compounds read high
Summary of the method: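 Compounds were applied to the rad50EPP+ yeast strain, which bears a defined DNA repair alteration, and growth inhibition was determined relative to vehicle-treated cultures.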

[3] = NCI Yeast Anticancer Drug Screen. Data for the mgt1 strain (AID 153); details: S. cerevisiae mgt1 mutant growth inhibition, active compounds read high
Summary of the method: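 Strain: mgt1 yeast, one of a set carrying defined DNA damage repair or cell cycle control alterations. Compound-treated growth compared with vehicle.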

[4] = NCI Yeast Anticancer Drug Screen. Data for the rad50 strain (AID 155);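 note: 0% = growth of vehicle-only cultures of the same strain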; details: S. cerevisiae rad50 strain growth inhibition, active compounds read high
Summary of the method: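 Inhibition values express reduced yeast growth in compound-treated cultures relative to vehicle-treated controls.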

[5] = NCI Yeast Anticancer Drug Screen. Data for the mec2-1 strain (AID 157); details: S. cerevisiae mec2-1 strain, active compounds read high
Summary of the method: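 Strain: mec2-1 (DNA repair/cell cycle alteration). Compound exposure, then growth measured; inhibition expressed relative to vehicle.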

[6] = NCI Yeast Anticancer Drug Screen. Data for the rad14 strain (AID 159);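 note: 0% = growth of vehicle-treated control cultures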; details: S. cerevisiae rad14 strain growth inhibition, active compounds read high
Summary of the method: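 A mutant yeast strain defective in DNA damage repair is treated with compound; inhibition of its growth is scored against untreated, vehicle-exposed cultures.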

[7] = NCI Yeast Anticancer Drug Screen. Data for the sgs1 mgt1 strain (AID 161);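 note: 0% = growth of cultures given vehicle only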; details: S. cerevisiae sgs1 mgt1 strain, active compounds read high
Summary of the method: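 Read-out: growth inhibition vs vehicle controls. Cells: mutant yeast strain deficient in DNA damage repair.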

[8] = NCI Yeast Anticancer Drug Screen. Data for the CLN2oe strain (AID 163);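 note: 0% = growth of vehicle-only control cultures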; details: S. cerevisiae CLN2oe strain, active compounds read high
Summary of the method: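 Growth of a genetically modified yeast strain is measured after compound exposure and compared with cultures given vehicle alone.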

[9] = NCI Yeast Anticancer Drug Screen. Data for the cln2 rad14 strain (AID 165);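 note: 0% = growth equal to vehicle treated cultures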; details: S. cerevisiae cln2 rad14 strain, active compounds read high
Summary of the method: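 Compounds are applied to the cln2 rad14 yeast strain, and growth is then compared with that of vehicle-treated cultures to give inhibition.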

[10] = NCI Yeast Anticancer Drug Screen. Data for the bub3 strain (AID 167); details: S. cerevisiae bub3 mutant strain, active compounds read high
Summary of the method: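 Steps: expose the mutant yeast strain to compound; grow alongside vehicle-treated cultures; measure growth; express inhibition against the vehicle cultures.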

[11] = NCI Yeast Anticancer Drug Screen. Data for the wt2 strain (AID 169);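 note: 0% = growth of vehicle-treated yeast cultures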; details: S. cerevisiae wt2 strain growth inhibition, active compounds read high
Summary of the method: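 This strain belongs to a panel of yeast strains with defined genetic alterations in DNA damage repair or cell cycle control. Compounds are applied, and growth inhibition is measured against vehicle-treated cultures.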

[12] = NCI Yeast Anticancer Drug Screen. Data for the mlh1 strain (AID 171);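 note: 0% = growth of vehicle-treated control cultures of the same strain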; details: S. cerevisiae mlh1 strain growth inhibition, active compounds read high
Summary of the method: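 Growth of the mutant yeast strain after compound exposure, expressed as inhibition relative to vehicle-only controls.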

[13] = NCI Yeast Anticancer Drug Screen. Data for the sgs1 strain (AID 173);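 note: 0% = growth of vehicle-only control cultures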; details: S. cerevisiae sgs1 mutant, active compounds read high
Summary of the method: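 Growth of a yeast strain bearing a defined genetic alteration is measured after compound treatment. Inhibition is expressed relative to vehicle-only controls.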

[14] = NCI Yeast Anticancer Drug Screen. Data for the mlh1 rad18 strain (AID 175); details: S. cerevisiae mlh1 rad18 strain growth inhibition, active compounds read high
Summary of the method: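 Read-out is yeast growth inhibition, calculated against vehicle-only controls. The compound was applied to a strain engineered with DNA damage repair alterations.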

[15] = NCI Yeast Anticancer Drug Screen. Data for the rad18 strain (AID 177); details: S. cerevisiae rad18 mutant growth inhibition, active compounds read high
Summary of the method: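 Growth of the mutant yeast strain after compound exposure, normalised to vehicle-only cultures.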

[16] = NCI Yeast Anticancer Drug Screen. Data for the rad52 strain (AID 147);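 note: 0% = growth of vehicle-treated control cultures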; details: S. cerevisiae rad52 mutant growth inhibition, active compounds read high
Summary of the method: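 Compounds are applied to a genetically defined yeast strain lacking normal DNA damage repair, and inhibition of growth is expressed relative to cultures given vehicle only.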

[17] = at 5.0 µM (retest, dose inferred, filed as 0.5)
[18] = at 50.0 µM (retest, dose inferred, filed as 5.0)

Measured: growth inhibition

CC(C)NCCCNc1c2ccccc2nc2cccc([N+](=O)[O-])c12
active: [1]; at 11.0 µM 88% | [1]; at 33.0 µM 96% | [1]; at 100.0 µM 97% | [2]; at 1.2 µM 86% | [2]; at 3.7 µM 93% | [2]; at 11.0 µM 95% | [2]; at 33.0 µM 96% | [2]; at 100.0 µM 97% | [3]; at 33.0 µM 92% | [3]; at 100.0 µM 96% | [4]; at 1.2 µM 90% | [4]; at 3.7 µM 93% | [4]; [17] 95% | [4]; at 11.0 µM 95% | [4]; at 33.0 µM 96% | [4]; [18] 99% | [4]; at 50.0 µM 83.3% | [4]; at 100.0 µM 97% | [5]; at 1.2 µM 94% | [5]; at 3.7 µM 97% | [5]; [17] 93% | [5]; at 11.0 µM 97% | [5]; at 33.0 µM 98% | [5]; [18] 98% | [5]; at 50.0 µM 86.5% | [5]; at 100.0 µM 98% | [6]; at 1.2 µM 98% | [6]; at 3.7 µM 98% | [6]; at 11.0 µM 97% | [6]; at 33.0 µM 99% | [6]; at 100.0 µM 99% | [7]; [17] 94% | [7]; [18] 98% | [7]; at 50.0 µM 80.8% | [8]; at 3.7 µM 88% | [8]; at 11.0 µM 96% | [8]; at 33.0 µM 97% | [8]; at 100.0 µM 98% | [9]; [17] 98% | [9]; [18] 99% | [9]; at 50.0 µM 85.7% | [10]; at 11.0 µM 90% | [10]; at 33.0 µM 96% | [10]; [18] 99% | [10]; at 100.0 µM 96% | [11]; at 3.7 µM 74% | [11]; at 11.0 µM 94% | [11]; at 33.0 µM 97% | [11]; at 100.0 µM 97% | [12]; at 3.7 µM 75% | [12]; at 11.0 µM 91% | [12]; at 33.0 µM 95% | [12]; at 100.0 µM 96% | [13]; at 1.2 µM 92% | [13]; at 3.7 µM 94% | [13]; at 11.0 µM 96% | [13]; at 33.0 µM 97% | [13]; at 100.0 µM 98% | [14]; [17] 97% | [14]; [18] 99% | [14]; at 50.0 µM 77% | [15]; at 1.2 µM 97% | [15]; at 3.7 µM 96% | [15]; at 11.0 µM 97% | [15]; at 33.0 µM 97% | [15]; at 100.0 µM 97%
inactive: [1]; at 1.2 µM 13% | [1]; at 3.7 µM 57% | [3]; at 1.2 µM -1% | [3]; at 3.7 µM 38% | [3]; at 11.0 µM 58% | [8]; at 1.2 µM 35% | [10]; at 1.2 µM -11% | [10]; at 3.7 µM 53% | [10]; [17] -4% | [10]; at 50.0 µM 66.8% | [11]; at 1.2 µM 28% | [12]; at 1.2 µM 28%

CN(C)CCNC(=Cc1ccc2ccccc2[n+]1C)NCCN(C)C
inactive: [16]; at 1.2 µM 0% | [16]; at 3.7 µM 0% | [16]; at 11.0 µM 0% | [16]; at 33.0 µM -1% | [16]; at 100.0 µM -2% | [2]; at 1.2 µM -2% | [2]; at 3.7 µM 0% | [2]; at 11.0 µM 1% | [2]; at 33.0 µM 3% | [2]; at 100.0 µM 2% | [3]; at 1.2 µM 0% | [3]; at 3.7 µM 0% | [3]; at 11.0 µM -3% | [3]; at 33.0 µM -1% | [3]; at 100.0 µM -1% | [4]; at 1.2 µM 1% | [4]; at 3.7 µM 1% | [4]; [17] -1% | [4]; at 11.0 µM 1% | [4]; at 33.0 µM 2% | [4]; [18] 2% | [4]; at 50.0 µM 24.2% | [4]; at 100.0 µM 1% | [5]; at 1.2 µM -5% | [5]; at 3.7 µM 0% | [5]; [17] 0% | [5]; at 11.0 µM 3% | [5]; at 33.0 µM 1% | [5]; [18] 2% | [5]; at 50.0 µM 19.6% | [5]; at 100.0 µM 1% | [6]; at 1.2 µM -2% | [6]; at 3.7 µM -1% | [6]; at 11.0 µM -2% | [6]; at 33.0 µM -3% | [6]; at 100.0 µM -2% | [7]; [17] -12% | [7]; [18] -13% | [7]; at 50.0 µM 19.4% | [9]; [17] 1% | [9]; [18] 8% | [9]; at 50.0 µM -2.95% | [10]; at 1.2 µM 2% | [10]; at 3.7 µM -3% | [10]; [17] -3% | [10]; at 11.0 µM 0% | [10]; at 33.0 µM -9% | [10]; [18] -2% | [10]; at 50.0 µM -4.65% | [10]; at 100.0 µM -5% | [11]; at 1.2 µM -2% | [11]; at 3.7 µM -3% | [11]; at 11.0 µM -2% | [11]; at 33.0 µM -2% | [11]; at 100.0 µM 0% | [12]; at 1.2 µM 0% | [12]; at 3.7 µM -2% | [12]; at 11.0 µM 1% | [12]; at 33.0 µM 0% | [12]; at 100.0 µM 0% | [14]; [17] -4% | [14]; [18] 47% | [14]; at 50.0 µM 34% | [15]; at 1.2 µM -2% | [15]; at 3.7 µM -4% | [15]; at 11.0 µM 0% | [15]; at 33.0 µM -2% | [15]; at 100.0 µM -1%
